From PubChem BioAssay (NCI)
The panel holds about 83,000 compounds, 20% with a hit somewhere; the sample as a whole holds those more often.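 Interpretation: 100, growth as untreated; towards 0, rising growth inhibition; 0, no net growth; 0 to -100, cell death. Compounds scoring below 10 were considered active.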 Unmarked numbers belong to inactive results. Calls of active or inactive are those of the source.

What was measured:
Test in all cases: NCI-60 one-dose screen, 48 h (100 = growth as untreated, 0 = no growth, -100 = all killed)
Conditions in all cases: 10 µM unless noted
T-47D breast = system: T-47D breast
BT-549 breast = system: BT-549 breast
MDA-MB-435 melanoma = system: MDA-MB-435 melanoma
SW-620 colon = system: SW-620 colon
MCF7 breast = system: MCF7 breast
HCT-116 colon = system: HCT-116 colon
HCC-2998 colon = system: HCC-2998 colon
KM12 colon = system: KM12 colon

SMILES | growth (T-47D breast) | growth (BT-549 breast) | growth (MDA-MB-435 melanoma) | growth (SW-620 colon) | growth (MCF7 breast) | growth (HCT-116 colon) | growth (HCC-2998 colon) | growth (KM12 colon)
Clc1nc(Nc2ccccc2)nc(Nc2ccccc2)n1 | 76.1% | 90.5% | 108% | 108% | 92.4% | 93.2% | 93.3% | 102%
COc1ccc(C2=C(c3ccccc3)c3ccc(OC(C)=O)cc3OC2(C)C)cc1 | 83.9% | 140% | 80.5% | 82.1% | 93.9% | 88.9% | 86.5% | 52.7%
COc1cc(CCNc2nc3cc(N)cc(N)c3nc2-c2ccccc2)cc(OC)c1 | -31% (active) | 19.1% | -56.8% (active) | -56.7% (active) | -79.9% (active) | -35.9% (active) | -5.77% (active) | 4.39% (active)
NC(=O)C1(N2CCCCC2)CCN(CCCC(=O)c2ccc(F)cc2)CC1 | 44% | 56.3% | -48.3% (active) | 19.6% | 20% | 19.3% | 11% | 15.8%
O=C1Nc2ccccc2/C1=C\c1cccc(/C=C2/C(=O)Nc3ccccc32)n1 | -51.6% (active) | -86.4% (active) | -73.6% (active) | -75.9% (active) | -69.9% (active) | -65.6% (active) | -84.1% (active) | -83.1% (active)
COc1cccc(CCC(=O)c2cc3c(N)c(C(=O)Nc4ccccc4)sc3nc2C)c1 | 38.2% | 44.8% | -44.5% (active) | 22.2% | 10.5% | 14.4% | 45.1% | 23%
O=C1Nc2c(ccc(Cl)c2Cl)/C1=C/c1ccccn1 | 56.9% | 92.1% | 77.2% | 76.8% | 29% | 24.2% | 85.1% | 87.1%
COc1ccc2c(Nc3ccc(NS(C)(=O)=O)cc3)c3ccccc3nc2c1 | 2.85% (active) | 49.9% | -11.1% (active) | -31% (active) | 11.1% | 2.19% (active) | -60.9% (active) | -13.2% (active)
C=CCn1c(SCC(=O)Nc2ccc(C(=O)/C=C/c3cc(OC)c(OC)c(OC)c3)cc2)nnc1-c1cc(-c2ccc(S(C)(=O)=O)cc2)nc2ccccc12 | 85.6% | 79.4% | 88.6% | 77% | 50.6% | 27.4% | 111% | 75.2%
Fc1ccc(-n2cc(COc3ncnc4sc5c(c34)CCCC5)nn2)cc1Cl | 95.1% | 103% | 99% | 101% | 95% | 101% | 114% | 105%
CC[C@H](CC[C@@H](C)[C@H]1CC[C@H]2[C@@H]3CC=C4C[C@@H](OCCc5nn[nH]n5)CC[C@]4(C)[C@H]3CC[C@]12C)C(C)C | 90.2% | 116% | 112% | 121% | 101% | 95.1% | 109% | 100%
COc1cccc(C(Cc2ccccc2)Nc2ccccc2)c1OC (stereo unspecified) | 80.6% | 101% | 105% | 95.1% | 102% | 77% | 91.2% | 99.6%
Cc1[nH]n(C(=O)c2ccncc2)c(=O)c1N=Nc1ccc(F)c(Cl)c1 | 99.7% | 103% | 112% | 99.8% | 92.1% | 103% | 110% | 105%
NC(=O)c1cccc(-n2ccc3cc(NC(=O)Nc4cc(C(F)(F)F)cc(C(F)(F)F)c4)ccc32)n1 | 44.7% | 74.4% | 50.5% | 73.7% | 27.2% | 38% | 88.2% | 11.7%
COc1cc(C2CC(c3cccc(Nc4ccncc4)c3)=NN2C(C)=O)cc(OC)c1OC (stereo unspecified) | 85.2% | 103% | 18.1% | 87.8% | 72.6% | 71.2% | 95.1% | 69.5%
CCNC(=O)c1[nH]cc(-c2ccc(OC)cc2)c1-c1cc(OC)c(OC)c(OC)c1 | 27.7% | 72.5% | -4.43% (active) | 31.4% | 24.4% | 15.3% | 89.2% | 22.1%

SMILES | growth (T-47D breast) | growth (BT-549 breast) | growth (MDA-MB-435 melanoma) | growth (SW-620 colon) | growth (MCF7 breast) | growth (HCT-116 colon) | growth (HCC-2998 colon) | growth (KM12 colon)
COc1ccc(/C=C/c2n[nH]c3ccc(N4CCOC4=O)cc23)cc1 | 17.6% | 16.1% | 44.4% | 1.51% (active) | 2.37% (active) | 8.08% (active) | 31.5% | 8.51% (active)
COc1ccc(-c2nc(N/N=C/c3cccc(Br)c3)nc(N3CCOCC3)c2C#N)cc1 | 77% | 100% | 87.9% | 14% | 59.3% | 32.9% | 75.4% | 44.2%
COc1cc2nc(Cc3ccc(C)cc3)[nH]c(=O)c2cc1OC | 107% | 229% | 119% | 101% | 104% | 117% | 106% | 109%
Cc1ccc(C2C3CC4CCCCC4N3[C@@]3(C(=O)Nc4cc(Cl)ccc43)C2C(=O)c2nc3ccccc3[nH]2)cc1 (stereo partly specified) | 27.4% | 52.8% | 26.5% | 29.8% | 13.8% | 19.5% | 38.4% | 38%
COc1cccc(NC(=O)c2cccc(-c3cc(=O)c4c(OC)c(OC)c(OC)cc4o3)c2)c1 | 44.4% | 54.2% | 81.2% | 89.6% | 87.7% | 60.7% | 87.8% | 53.7%
CCCCCCN(C)Cc1ccc(OCCOc2ccc(CN(C)CCCCCC)cc2)cc1 | -13.7% (active) | 26.2% | -17.4% (active) | -70.2% (active) | -76.3% (active) | -96.1% (active) | -87.5% (active) | -19.3% (active)
C(=N\Nc1ncc(-c2cc3cc4c(cc3o2)OCO4)s1)/c1c[nH]c2ccccc12 | -3.93% (active) | -56.9% (active) | -31.6% (active) | -33.9% (active) | -0.831% (active) | -1.24% (active) | -3.45% (active) | -29.8% (active)
c1ccc(C2CC(c3cccc(Nc4ccncc4)c3)=NN2c2ccccc2)cc1 (stereo unspecified) | 92.1% | 92.7% | 15.3% | -44.4% (active) | 14.4% | -67.1% (active) | 3.07% (active) | 44.7%
CNC(=O)Nc1ccc(-c2nc(N3CCOCC3)nc3c2cnn3C2CCOCC2)cc1 | -15.6% (active) | -15.4% (active) | -26.6% (active) | 12% | 1.06% (active) | 12.7% | 13.5% | 12.8%
CCCCCCC/C=C/[C@H]1O[C@]2(O)C(=O)C=C3C[C@@H](O[C@@H]4O[C@H](CO)[C@@H](O)C(O)[C@@H]4O)C[C@@H]3[C@H]2C=C1C (stereo partly specified) | -9.2% (active) | -18.6% (active) | -19.9% (active) | -28.5% (active) | 8.66% (active) | -45.9% (active) | 32.8% | 15.5%
Clc1ccc2c(c1)c(-c1ccccc1)nc1nncn12 | 98.2% | 99.8% | 113% | 116% | 99% | 106% | 113% | 103%
CC1(C)CN(Cc2ccccc2)CCN1Cc1ccccc1 | 100% | 109% | 104% | 97.6% | 114% | 101% | 106% | 104%
CCCCCCCCOC(=O)c1ccc(O)c(OC)c1 | 82.7% | 102% | 106% | 109% | 66.9% | 102% | 97.9% | 102%
COc1ccc(Cn2nc(-c3ccccc3)c3c2CCc2cnoc2-3)cc1 | 43.4% | 82.1% | 28.4% | 83.2% | 72.6% | 65.4% | 67.4% | 56.8%
N/C(=N\N=C\c1cc2ccccc2s1)N/N=C/c1cc2ccccc2s1 | 95.5% | 78.5% | 106% | 103% | 82.7% | -69.7% (active) | 103% | 103%
CC(C)(C)OC(=O)N1CCN(c2ccc(N)cc2)C(=O)C1 | 106% | 116% | 106% | 109% | 91.9% | 99.9% | 102% | 108%
